Pf Dd2 growth: P. falciparum Dd2 growth inhibition | SYBR Green, 72 h; active compounds read low | activity change, % at 10 µM | 2.3% of 94,000 active | AID 1159554; in the data active means activity change below about -80%
C diff growth: blocks growth of Clostridium difficile. 0.25% of 86,000 active. growth activity, negative = inhibition, % at 16 µg/mL (by protocol). Clostridium difficile clinical isolate growth, OD600, 24 h; active compounds read low. AID 1259249;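 active means mean growth activity at or below -80% and every replicate also at or below -80%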;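 further: 0% = DMSO wells and -100% = levofloxacin 16 µg/mL wells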
T cruzi growth: blocks T. cruzi growth in NIH3T3 culture. T. cruzi beta-gal in NIH3T3, GalScreen luminescence, 90 h. inhibition, % at 8.34 µM. 5.9% of 77,000 active. AID 624255;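 active means mean inhibition above about 93%, with at least 55% of replicates each passing it, limit read from the data, passing the limit was not always enough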
Numbers without * were called inactive; u = inconclusive; x = not tested or not shown. Rows were chosen to be rich in hits. Some 6.8% of all compounds tested hit in one or more screens of this group.

SMILES	Pf Dd2 growth	C diff growth	T cruzi growth
CCCNC(=O)N1C[C@H]2[C@@H](c3ccccc31)[C@H](CO)N2C(=O)C1CCOCC1	-7	3	20
O=C(C[C@H]1CC[C@@H](NC(=O)c2ccccc2)[C@H](CO)O1)NCc1ccc(Oc2ccccc2)cc1	2	0	-70
CO[C@@H]1CN(C)C(=O)c2ccc(NC(=O)Nc3ccccc3Cl)cc2OC[C@@H](C)N(C)C[C@H]1C	-87*	x	-6
Cc1ccc(S(=O)(=O)N(C)C[C@H]2Oc3c(cccc3N(C)C)C(=O)N([C@@H](C)CO)C[C@@H]2C)cc1	-20	12	78
CC=Cc1ccc2n(c1=O)C[C@@H]1[C@@H](CO)[C@H](C(=O)N3CCc4ccccc4C3)N(C(=O)COC)[C@H]21 (mixture of isomers)	23	4	x
C[C@H]1CN([C@@H](C)CO)C(=O)c2cccc(NC(=O)Nc3ccc(F)cc3)c2O[C@@H]1CN(C)Cc1ccc(C(=O)Nc2ccccc2N)cc1	-83*	0	x
COc1ccc(CN(C)C[C@H]2Oc3ccc(NC(=O)Cn4cnnn4)cc3C(=O)N([C@H](C)CO)C[C@H]2C)cc1	5	2	13
C[C@H](CO)N1C[C@H](C)[C@@H](CN(C)Cc2ccncc2)Oc2ccc(NC(=O)c3ccncc3)cc2CC1=O	17	4	10
C[C@@H]1CN([C@@H](C)CO)C(=O)c2c(c3ccccc3n2C)-c2ccccc2CO[C@@H]1CN(C)C(=O)Nc1ccc(-c2ccccc2)cc1	-88*	-5	x
C[C@@H]1CN([C@H](C)CO)C(=O)c2cc(NC(=O)Cc3ccccc3)ccc2O[C@@H](C)CCCCO[C@H]1CN(C)C(=O)Nc1ccccc1	-8	x	0
CCC(=O)N1CC2(CN(C(=O)Nc3ccc(F)cc3)C2)c2c([nH]c3cc(OC)ccc23)[C@@H]1CO	-84*	-2	x
COc1ccc2c3c([nH]c2c1)[C@@H](CO)N(C(=O)Nc1ccc(F)cc1)CC31CN(Cc2ccc(F)cc2)C1	-67	2	x
COc1ccc(NC(=O)Nc2ccc3c(c2)C(=O)N([C@@H](C)CO)C[C@H](C)[C@H](CN(C)C(=O)CCCN(C)C)OCCCC[C@H](C)O3)cc1	28	3	-26
Cc1cccc(S(=O)(=O)N2CC[C@@H]3[C@H](CO)N(C)c4ccc(C#Cc5ccc(F)cc5)cc4[C@@H]32)c1	-72	-98*	0
C[C@H]1CCCCO[C@@H](CN(C)CC2CCCCC2)[C@@H](C)CN([C@@H](C)CO)C(=O)c2cc(NC(=O)c3ccccc3)ccc2O1	u	5	39
CN(C)CC(=O)N1[C@H](C#N)[C@H](c2ccc(C#CC3CCCC3)cc2)[C@@H]1CO	-31	25	75
COc1ccc(NC(=O)N(C)C[C@H]2OCCCC[C@@H](C)Oc3ccc(N(C)C)cc3C(=O)N([C@@H](C)CO)C[C@H]2C)cc1	-83*	-5	37
CO[C@@H]1CN(C)C(=O)c2cc(NS(=O)(=O)c3ccccc3)ccc2OC[C@@H](C)N(Cc2nccs2)C[C@H]1C	-14	x	54
O=C(CC1CC1)Nc1ccc2c(c1)[C@H]1C[C@H](CC(=O)N3CCCCC3)O[C@H](CO)[C@H]1O2	15	0	8
Cc1nc2cc(Br)ccc2c(=O)n1Cc1cccc(O)c1	x	-3	x
C[C@@H]1CN([C@@H](C)CO)C(=O)c2cccc(NC(=O)CCCCCC(=O)Nc3ccccc3N)c2O[C@H]1CN(C)Cc1ccc(Cl)c(Cl)c1	-87*	-2	x
Cc1noc(C)c1S(=O)(=O)Nc1cccc2c1O[C@@H](CN(C)Cc1ccc(Cl)c(Cl)c1)[C@@H](C)CN([C@H](C)CO)C2=O	-20	x	62
C[C@@H]1CN([C@@H](C)CO)C(=O)c2cccc(NC(=O)Nc3ccccc3)c2O[C@@H]1CN(C)C(=O)Nc1ccc(F)cc1	-91*	-11	45
C[C@@H]1CN([C@@H](C)CO)C(=O)c2cccc(NC(=O)Nc3cccc4ccccc34)c2O[C@H]1CN(C)C(=O)Nc1ccccc1	-75	-1	40
O=C(Cc1ccccn1)N1CC2(C1)[C@H](c1ccccc1)[C@@H](CO)N2C(=O)c1cccnc1	7	-4	x
SMILES	Pf Dd2 growth	C diff growth	T cruzi growth
C[C@H]1CN([C@@H](C)CO)C(=O)Cc2cc(NC(=O)Cc3ccccc3)ccc2O[C@@H]1CN(C)Cc1ccc(C(=O)Nc2ccccc2N)cc1	-88*	12	x
OC[C@@H]1[C@@H](c2ccc(-c3cccc(F)c3)cc2)[C@H]2CN(Cc3cncnc3)CCCCN12	-6	-2	60
CCNC(=O)[C@@H]1[C@@H](CO)[C@@H]2Cn3c(ccc(-c4cccnc4)c3=O)[C@@H]2N1Cc1ccc2c(c1)OCO2	-1	0	14
C[C@@H]1CN([C@H](C)CO)C(=O)c2cc(N(C)C)ccc2O[C@@H](C)CCCCO[C@H]1CN(C)C(=O)Nc1ccc(C(F)(F)F)cc1	-60	3	41
C[C@H](CO)N1C[C@H](C)[C@@H](CN(C)C(=O)Nc2ccc(C(F)(F)F)cc2)OCCCC[C@H](C)Oc2ccc(NC(=O)C3CCCCC3)cc2C1=O	-86*	5	88
C[C@H]1CN([C@@H](C)CO)C(=O)Cc2cc(NC(=O)CCCCCC(=O)Nc3ccccc3N)ccc2O[C@H]1CN(C)Cc1ccc(-c2ccccc2)cc1	-82*	0	43
C[C@@H](O)C#Cc1ccc2c(c1)O[C@H](CN(C)Cc1ccccn1)[C@@H](C)CN([C@@H](C)CO)S2(=O)=O	-9	-2	12
O=C(NCC1CC1)[C@@H]1[C@@H](CO)[C@@H]2Cn3c(ccc(-c4ccccc4F)c3=O)[C@H]1N2Cc1cccnc1	x	1	-134
CC(C)NC(=O)N1[C@H](CO)[C@@H](c2ccccc2)C12CN(Cc1ccc(Cl)cc1)C2	-88*	5	x
C[C@@H]1CCCCO[C@H](CN(C)Cc2ccccc2)[C@@H](C)CN([C@H](C)CO)C(=O)c2cc(NC(=O)c3ccccc3)ccc2O1	8	2	25
Cc1ccc(S(=O)(=O)Nc2ccc3c(c2)C(=O)N([C@H](C)CO)C[C@@H](C)[C@H](CN(C)Cc2ccc(C(F)(F)F)cc2)OCCCC[C@@H](C)O3)cc1	-73	48	x
N#C[C@@H]1[C@H](c2ccccc2-c2ccccc2F)[C@H](CO)N1C(=O)C1CC1	-74	-11	x
C[C@H]1CN([C@@H](C)CO)C(=O)c2cccc(NC(=O)Nc3ccc4c(c3)OCO4)c2O[C@@H]1CN(C)Cc1ccc(C(=O)Nc2ccccc2N)cc1	-85*	5	x
O=S(=O)(c1ccccc1)N1CCCCN2[C@H](CO)[C@@H](c3ccc(C#Cc4ccccc4)cc3)[C@@H]2C1	19	22	83
COc1ccc2c3c([nH]c2c1)[C@@H](CO)N(Cc1ccccc1)CC31CCN(C(=O)c2cccnc2)CC1	-90*	1	x
C[C@H]1CN([C@@H](C)CO)C(=O)c2cccc(NS(=O)(=O)c3cccs3)c2O[C@H]1CN(C)Cc1ccc(-c2ccccc2)cc1	-11	13	75

Source: PubChem (Broad Institute)
